Screens deposited in PubChem BioAssay by several laboratories.
Gli-Sufu antag = Gli-Sufu pathway antagonism | Sufu-KO-LIGHT fibroblasts, Gli luciferase reporter luminescence | inhibition, % at 5 µM | AID 588413 | 340,000 tested, 0.74% active;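 active = inhibition above about 55%, limit read from the data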;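 also: 0% = DMSO-treated cells and 100% = wells with medium but no cells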
NR2F2 inh = inhibitors of human COUP-TFII (NR2F2) | P24468 | HEK293T NGFI-A luciferase reporter, luminescence | inhibition, % at 8.6 µM | 370,000 tested, 0.7% active | AID 686940;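 active = inhibition above a per-plate cutoff, mean inhibition of test wells between control levels plus 3 SD, cut at about 38% in these data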;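 also: cells cotransfected with COUP-TFII expression vector driving the NGFI-A reporter; 0% = median of COUP-TF2 test wells and 100% = reporter-only cells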
697 NFkB inh = lowers PMA/ionomycin-induced NF-kB signal in 697 B cells | 697 B-cell NF-kB luciferase reporter, 16 h | inhibition, % at 4 µM | 330,000 tested, 0.33% active | AID 435022; in the data active = inhibition above about 35%
Jurkat NFkB inh = inhibitors of the PMA/ionomycin-induced NF-kB reporter in Jurkat cells; PMA/ionomycin-induced NF-kB luciferase reporter, luminescence; inhibition, % at 4 µM; 330,000 tested, 0.53% active; AID 435003; in the data active = inhibition above about 50%
GalR3 antagonist = antagonists of human GalR3; AID 651719; HEK293 GalR3-CNG cAMP membrane potential fluorescence; galR3 body fused to GalR1 C-terminus; 360,000 tested, 0.44% active; inhibition, % at 3 µM;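 active = inhibition above the screen-wide average plus 3 SD, cut at about 13% in these data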;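 also: forskolin and galanin both at EC90 stimulate the cells; cAMP rise reported by CNG channel membrane potential dye signal; 0% = forskolin plus galanin with DMSO and 100% = forskolin alone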
Target sequence (O60755 1-299 limits assumed): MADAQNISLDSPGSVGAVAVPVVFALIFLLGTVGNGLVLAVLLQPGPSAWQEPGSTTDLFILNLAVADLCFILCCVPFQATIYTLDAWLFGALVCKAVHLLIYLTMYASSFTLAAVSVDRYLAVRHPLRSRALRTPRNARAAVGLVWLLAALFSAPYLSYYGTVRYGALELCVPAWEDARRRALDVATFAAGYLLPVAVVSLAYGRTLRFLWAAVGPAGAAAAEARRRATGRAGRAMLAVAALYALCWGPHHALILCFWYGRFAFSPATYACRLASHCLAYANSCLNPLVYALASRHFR
697 NFkB conf = inhibitors of the PMA/ionomycin-induced NF-kB reporter in 697 B cells, retest. AID 449746. 2,000 tested, 35% active. inhibition, % at 4 µM. shares compounds with 697 NFkB inh. 697 B-cell NF-kB luciferase, 16 h; in the data active = inhibition mostly above about 28%, no sharp cut-off; inactive = mostly below about 22%
Gli-Sufu confirm = Gli-SUFU antagonism confirmation, single concentration. AID 602428. shares compounds with Gli-Sufu antag. Sufu-KO-LIGHT cells, Gli luciferase reporter, luminescence. 2,500 tested, 40% active. inhibition, % at 5 µM;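 active = mean inhibition at 5 µM reaching about 45%, limit read from the data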;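 also: plate controls were DMSO-treated cells for no effect and wells lacking cells for full effect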
SufuKO cytotox = cytotoxic in Gli-SUFU antagonist counter-screen. Sufu-KO-LIGHT cells cytotoxicity, ATP luminescence. 2,500 tested, 32% active. cytotoxicity, % at 5 µM. shares compounds with Gli-Sufu antag;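 active = mean cytotoxicity at 5 µM above about 25%, limit read from the data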;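 also: cells exposed to compound overnight for roughly 16 to 18 hours; plate controls were DMSO wells with cells for no effect and medium without cells for full effect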
Wnt3a cs = Wnt3a reporter inhibition counter-screen; Wnt-LIGHT cells, Wnt3a-driven luciferase reporter, luminescence; 2,500 tested, 20% active; shares compounds with Gli-Sufu antag; inhibition, % at 6.25 µM;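 active = mean inhibition above about 25%, limit read from the data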
Active calls of the source: *; i = inactive; . = not tested or not shown. Compounds with a hit are over-represented: about 2% of the library has one in this group of screens.

SMILES	Gli-Sufu antag	NR2F2 inh	697 NFkB inh	Jurkat NFkB inh	GalR3 antagonist	697 NFkB conf	Gli-Sufu confirm	SufuKO cytotox	Wnt3a cs
COCCNC(=O)CSCc1nc(-c2ccc(SC)cc2)oc1C	55.2*	0.6	83.7*	3.3	-0.8	72.4*	65.9*	11.9	7.9
CC(=O)C1=NN(c2ccccc2)C(c2cccs2)N1c1ccc(N(C)C)cc1 (stereo not given)	78.8*	35.6	68.7*	41.1	-3.5	38.5*	79.0*	32.8*	-62.9
CCOC(=O)c1sc(NC(=O)c2cc(-c3ccccc3C)nc3ccccc23)c(C#N)c1C	62.7*	7.6	36.4*	6.5	-3.8	40.0*	82.4*	20.4	74.0*
O=C1N/C(=C\c2ccc(O)cc2)C(O)=C1C=NCc1ccccc1	71.2*	-13.5	37.3*	20.5	-4.9	16.6	47.4*	19.2	11.2
COCCOc1nc2c(c(=O)n(C)c(=O)n2C)n1Cc1cccc(OC)c1	51.8	18.3	-88.1	-19.8	-3.8	.	44.3	20.6	22.8
O=C(Nc1ccc2ccccc2c1)c1ccccc1O	28.3	-14.3	-324.0	-120.0	-8.3	-458.9	.	.	.
COC(=O)c1cc(C(=O)c2ccc(Cl)cc2)n2c(=O)/c(=C\N(C)C)sc12	57.5*	-20.5	41.3*	7.6	-6.3	10.7	31.5	3.9	-84.4
N=c1ccn2c(n1)O[C@H]1[C@H](O)[C@@H](CO)O[C@H]12	60.1*	-8.2	52.0*	38.3	-9.6	44.8*	45.9*	12.8	40.6*
Cc1ccc(C(=O)c2cc([N+](=O)[O-])ccc2N2CCN(C)CC2)cc1	13.4	15.5	-2.2	40.8	-6.3	.	.	.	.
O=C(CCCCCCC(=O)Nc1ccccc1)NO	83.9*	-90.4	i	23.7	-2.9	-336.0	88.5*	17.9	-234.0
COc1ccc(/C=C2/SC(=S)N(CCCC(=O)Nc3cccc(O)c3)C2=O)cc1	62.0*	14.4	62.5*	8.1	-7.0	71.4*	57.6*	0.3	-21.0
CCOc1ccc(-c2nc(CSCC(=O)NC3CC3)c(C)o2)cc1	89.8*	.	98.6*	-0.5	.	79.2*	93.3*	12.6	-1.9
CC(C)c1ccc(NC(=O)[C@H](Cc2c[nH]c3ccccc23)NC(=O)[C@@H]2Cc3ccccc3CN2)cc1	-5.2	-57.4	i	-35.1	-6.8	-91.6	.	.	.
CCn1c(=O)cc(SCC(=O)N2CCN(C3CCCCC3)CC2)c2ccccc21	96.9*	-53.5	47.8*	13.8	-8.2	19.1	46.1*	7.1	21.6
C[C@H]1[C@@H](OC(=O)NCc2ccccc2)CC[C@@]23CCCN2C(=O)CCC[C@@H]13	.	3.1	.	.	.	.	.	.	.
Cc1ccc2c(c1)NCC(C(=O)NC1CCCCC1)O2 (stereo not given)	51.5	.	-10.9	-12.2	.	.	9.4	-3.7	-4.5
O=C(Nc1ccc(-c2noc(-c3cccs3)n2)cc1)c1cccnc1	-73.9	-5.5	-288.6	-101.3	0.1	-279.6	.	.	.
CCN(CC(=O)Nc1cc(Cl)ccc1C)C(=O)CSCc1c(C)noc1C	51.6	1.2	7.9	-0.8	-3.3	.	12.7	21.8	-10.1
O=C(c1ccc2c(=O)n(-c3ccccc3)c(=S)[nH]c2c1)N1CCCCC1	60.4*	36.8	38.2*	7.3	-8.4	-28.4	54.5*	36.2*	6.6
Cc1ccc(N=C/C(C(=O)C(F)(F)F)=C(\O)c2cccs2)cc1	-86.9	-31.0	-359.5	-99.9	-3.8	-148.4	.	.	.
COc1ccc(-c2csc(N3C(=N)SCC3=O)n2)cc1	-121.6	-71.7	-378.4	-104.2	-9.3	-312.9	.	.	.
O=C(c1ccoc1)N1CCC2(CC1)Oc1ccc(Cl)cc1C(=O)C21CC(c2ccc(Cl)cc2)=NO1 (stereo not given)	21.2	6.0	0.5	5.6	-6.7	.	.	.	.
